Test results reported in PubChem BioAssay AID1159580 (chemical genetic matrix, 2015).
Where “and” joins values, the source holds several entries; their conditions need not be identical. Identical values can stand only once. About 2,000 (36%) of roughly 5,500 compounds were called active. Roughly 18% stayed inconclusive and do not appear here. No stated cut-off is given here; in the data, active means normalized growth mostly below about 0.91 (no sharp cut-off); inconclusive means no clear call, values can overlap the other calls; inactive means mostly above about 0.92. Some of the results follow.

Experiment: chemical genetic growth profiling, strain panel (AID 1159580);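 further: tested at 20 µM; growth read once vehicle control cultures reached saturation at 30 °C; 1 = growth at the plate median or of vehicle wells; lower values mean less growth of the strain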
Settings: S. cerevisiae deletion strains, growth OD

Measured: normalized growth

CN(C)CC/C=C1/c2ccccc2COc2ccccc21
inactive: locus YAL021C, strain ccr4, active compounds read low 0.99 | locus YAL026C, strain drs2, active compounds read low 1.03 | locus YAL030W, strain snc1, active compounds read low 1.02 | locus YBL061C, strain skt5, active compounds read low 1.02 | locus YBR009C, strain hhf1, active compounds read low 1.01 | locus YBR021W, strain FUR4, active compounds read low 0.991 | locus YBR023C, strain chs3, active compounds read low 1.03 | locus YBR171W, strain sec66, active compounds read low 1.05 | locus YBR229C, strain ROT2, active compounds read low 1 | locus YBR231C, strain swc5, active compounds read low 1.04 | locus YBR279W, strain paf1, active compounds read low 1.01 | locus YCL011C, strain gbp2, active compounds read low 1.03 | locus YCL016C, strain dcc1, active compounds read low 1.02 | locus YCL029C, strain bik1, active compounds read low 1.02 | locus YCL069W, strain vba3, active compounds read low 1.03 | locus YCR088W, strain abp1, active compounds read low 1.03 | locus YDL005C, strain med2, active compounds read low 1.05 | locus YDL035C, strain GPR1, active compounds read low 1.03 | locus YDL040C, strain nat1, active compounds read low 1.02 | locus YDL074C, strain BRE1, active compounds read low 1.01 | locus YDL101C, strain DUN1, active compounds read low 1.02 | locus YDL134C, strain PPH21, active compounds read low 1.01 | locus YDL185W, strain tfp1, active compounds read low 1.03 | locus YDL192W, strain arf1, active compounds read low 1.03 | locus YDR001C, strain nth1, active compounds read low 1.01 | locus YDR069C, strain doa4, active compounds read low 1.02 | locus YDR101C, strain arx1, active compounds read low 0.992 | locus YDR137W, strain rgp1, active compounds read low 1.14 | locus YDR159W, strain sac3, active compounds read low 1.05 | locus YDR162C, strain NBP2, active compounds read low 1.02 | locus YDR195W, strain ref2 1.05 | locus YDR297W, strain sur2, active compounds read low 1.03 | locus YDR318W, strain mcm21, active compounds read low 1.02 | locus YDR334W, strain swr1, active compounds read low 1.02 | locus YDR335W, strain msn5, active compounds read low 1.02 | locus YDR388W, active compounds read low 1.03 | locus YDR392W, strain spt3, active compounds read low 0.987 | locus YDR502C, strain sam2, active compounds read low 1.02 | locus YEL003W, strain gim4, active compounds read low 1.03 | locus YEL037C, strain rad23, active compounds read low 1.02 | locus YEL061C, strain CIN8 (second series), active compounds read low 1.02 | locus YEL061C, strain CIN8, active compounds read low 1.01 | locus YER015W, strain faa2, active compounds read low 0.977 | locus YER016W, strain bim1, active compounds read low 1.01 | locus YER110C, active compounds read low 1.02 | locus YER111C, strain swi4, active compounds read low 1.03 | locus YER155C, strain BEM2 (second series), active compounds read low 1.01 | locus YER155C, strain BEM2, active compounds read low 1.01 | locus YER167W, strain BCK2, active compounds read low 1.01 | locus YFR010W, strain ubp6, active compounds read low 1.02 | locus YGL078C, strain dbp3, active compounds read low 1.01 | locus YGL086W, strain mad1, active compounds read low 1 | locus YGL167C, strain pmr1, active compounds read low 1.03 | locus YGL173C, strain kem1, active compounds read low 1.03 | locus YGL227W, strain vid30, active compounds read low 1.01 | locus YGL240W, strain doc1, active compounds read low 1 | locus YGL248W, strain PDE1, active compounds read low 1 | locus YGL253W, strain hxk2, active compounds read low 1.02 | locus YGR078C, strain PAC10, active compounds read low 1.01 | locus YGR135W, strain pre9, active compounds read low 1.03 | locus YGR229C, strain SMI1, active compounds read low 1.02 | locus YGR252W, strain gcn5, active compounds read low 0.972 | locus YHR013C, strain ard1, active compounds read low 0.983 | locus YHR027C, strain rpn1, active compounds read low 0.983 | locus YHR030C, strain SLT2, active compounds read low 1.02 and 1.03 | locus YHR079C, strain IRE1 (second series), active compounds read low 1.03 | locus YHR079C, strain IRE1, active compounds read low 1.06 | locus YHR094C, strain hxt1, active compounds read low 1.01 | locus YHR129C, strain ARP1, active compounds read low 1.01 | locus YHR142W, strain chs7, active compounds read low 1.02 | locus YHR200W, strain rpn10, active compounds read low 1.04 | locus YIL066C, strain RNR3, active compounds read low 1.02 | locus YIL073C, strain SPO22, active compounds read low 1.11 | locus YIL125W, strain kgd1, active compounds read low 1.01 | locus YIR030C, strain dcg1, active compounds read low 1.01 | locus YJL092W, strain hpr5, active compounds read low 1.03 | locus YJL095W, strain BCK1 (second series), active compounds read low 1.03 | locus YJL095W, strain BCK1, active compounds read low 0.992 and 1.03 | locus YJL115W, strain asf1, active compounds read low 1.03 | locus YJL129C, strain trk1, active compounds read low 1.06 | locus YJL134W, strain LCB3, active compounds read low 1.01 | locus YJL154C, strain vps35, active compounds read low 1.02 | locus YJL164C, strain tpk1, active compounds read low 1.02 | locus YJL166W, strain qcr8, active compounds read low 1.01 | locus YJL168C, strain set2, active compounds read low 1.01 | locus YJL187C, strain SWE1 (second series), active compounds read low 1.01 | locus YJR043C, strain POL32, active compounds read low 1.01 | locus YJR066W, strain TOR1, active compounds read low 0.931 | locus YKL009W, strain mrt4, active compounds read low 1.03
